Measurements from PubChem BioAssay AID720513 (Broad Institute, 2013).
In all, about 2,100 compounds went through this assay and about 480 (23%) were called active. About 5% were inconclusive and are not listed.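 How the source made its calls: active means fitted curve reaches 40% activation at or below the top valid concentration, in every replicate test; inconclusive means replicate tests disagree on the call; inactive means the rest, including activity in the opposite direction.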 Only a sample is shown. Potency and affinity values are given separately.

assay: PGC1a acetylation increase, cellular AlphaLISA – cell-based, cherry-picked samples, set 6, dose response (AID 720513); conditions: U2OS PGC1a acetylation AlphaLISA, overnight, 0 = neutral, -100 = inhibitor control; series mostly up to 19.5 µM;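 further: cells made to overexpress flag tagged PGC1a plus GCN5 acetyltransferase by viral infection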

outcome, inactive:
COc1ccccc1NC(=O)/C=C1\SCC(=O)N1C
Oc1c(Cl)cc(CN2CCOCC2)c2cccnc12
COc1ccc2c3c([nH]c2c1)[C@H](CO)N(C(=O)c1ccncc1)CC31CN(C(=O)c2ccncc2)C1
Cc1nc(SCC(=O)NC2CCCC2)[nH]c(=O)c1C
Cc1ccc(Cl)c(Cn2cnc3c(cnn3C(C)(C)C)c2=O)c1F
C[C@H](CO)N1C[C@H](C)[C@@H](CN(C)C(=O)CCN2CCCCC2)Oc2ncc(C#Cc3ccccn3)cc2C1=O
Cn1nnnc1Sc1ncnc2scc(-c3cc4ccccc4o3)c12
Cc1ccc(N2C(=O)N(CC(=O)Nc3ccc(C)cc3[N+](=O)[O-])C(=O)C2C)cc1 (stereo not drawn)
Cc1ccc(NC(=O)c2ccc(NCC3CCCO3)c([N+](=O)[O-])c2)cc1Cl (stereo not drawn)
CC(C)(C)c1ccc(OCC(=O)NNC(=O)Nc2ccccc2)cc1
O=C(CC(CC(=O)c1ccc(Br)cc1)c1cccnc1)c1ccc(Br)cc1
CC(C)(C)NC(=O)C(=O)NNC(=O)c1cccc([N+](=O)[O-])c1
CCc1ccc(NC(=O)Nc2ccncc2)cc1
N#CC1=C(N)Oc2n[nH]c(-c3ccccc3)c2C1c1ccncc1 (stereo not drawn)
CN(CC(=O)NCC1CCCO1)S(=O)(=O)c1cc(Cl)ccc1Cl (stereo not drawn)
Cc1noc(C)c1CSc1nnc(-c2cccnc2)n1C1CCCCC1C (stereo not drawn)
C/C=C/c1ccc2c(c1)O[C@H](CN(C)C(=O)C1CC1)[C@H](C)CN([C@@H](C)CO)S2(=O)=O
CN(Cc1cnc2nc(N)nc(N)c2n1)c1ccc(C(=O)N[C@@H](CCC(=O)O)C(=O)O)cc1
Cc1ccc(S(=O)(=O)C(C#N)c2nc3ccccc3nc2N2CCCC2)cc1 (stereo not drawn)
CCn1nnc(NC(=O)c2ccc(C(C)(C)C)cc2)n1
O=C(NCc1ccc2c(c1)OCO2)c1ccc(NC(=O)C2CCCO2)cc1 (stereo not drawn)
CC(C)(C)OC(=O)N1CCCC(C(=O)Nc2cccc(C(=O)NCc3ccccc3)c2)C1 (stereo not drawn)
O=C1NC(Nc2nccs2)(C(F)(F)F)C(=O)N1CCc1ccccc1 (stereo not drawn)
CC(C)CC(NC(=O)c1ccc(Cl)cc1)C(=O)OCC(=O)c1ccc2c(c1)NC(=O)CO2 (stereo not drawn)
C[C@H]1CN([C@@H](C)CO)C(=O)c2cccc(NC(=O)c3ccncc3)c2O[C@H]1CN(C)C(=O)Nc1ccc2c(c1)OCO2
C[C@H]1CN([C@@H](C)CO)C(=O)CCCn2nncc2CO[C@@H]1CN(C)C(=O)Nc1ccc2c(c1)OCO2
Cc1cc(C(=O)Nc2cccc3c2O[C@H](CN(C)C(=O)Nc2ccc4c(c2)OCO4)[C@@H](C)CN([C@H](C)CO)C3=O)n(C)n1
C[C@H]1CN([C@@H](C)CO)C(=O)Cc2cc(NS(=O)(=O)c3ccc(F)cc3)ccc2O[C@@H]1CN(C)C(=O)Nc1ccc2c(c1)OCO2
OCCN(Cc1ccccc1)CC1CCCCC1
O=C(Nc1ccccc1F)N1CCCCN2[C@@H](CO)[C@@H](c3ccc(C#Cc4ccccc4)cc3)[C@@H]2C1
CC(=O)Nc1cccc(-c2ccnc3c2CC(C)(C(=O)Nc2ccc(C(C)C)cc2)O3)c1 (stereo not drawn)
COc1ccc(NC(=O)C2(C)Cc3c(-c4cccc(NC(C)=O)c4)ccnc3O2)cn1 (stereo not drawn)
C[C@@H]1CCCCO[C@@H](CN(C)CC2CC2)[C@@H](C)CN([C@H](C)CO)C(=O)c2cc(NC(=O)C3CCCCC3)ccc2O1
NC(=O)c1ccc(NC(=O)C#Cc2ccccc2)cc1
CC(=O)Nc1ccc(C(=O)OC2CCOC2=O)cc1 (stereo not drawn)
COc1ccccc1OCCn1c(C(C)O)nc2ccccc21 (stereo not drawn)
COc1ccccc1C(=O)Nc1ccc2c(c1)C(=O)N(C)C[C@H](OC)[C@H](C)CN(CC1CC1)[C@@H](C)CO2
CCCCOc1ccc(/C=C/C(=O)OCC(=O)c2c(N)n(C)c(=O)n(C)c2=O)cc1OCC
CCCn1c(=O)c2ccccc2n2c(SCc3c(C(=O)OCC)oc4ccccc34)nnc12
COc1ccccc1-c1ccc([C@@H]2[C@H](CO)N(C(C)=O)C23CN(C(C)=O)C3)cc1
C[C@H](CO)N1C[C@H](C)[C@H](CN(C)S(=O)(=O)c2ccc(F)cc2)Oc2ccc(NS(=O)(=O)c3cn(C)cn3)cc2C1=O
O=C(Nc1ccc(C(F)(F)F)cc1)N1C[C@@H]2N[C@H](C1)C2c1ccc(-c2cccc(F)c2)cc1 (stereo partly drawn)
CCN(CC)C(=O)c1ccc(O)c(OC)c1
CC(C)NC(=O)Nc1ccc2c(c1)C(=O)N([C@@H](C)CO)C[C@@H](C)[C@H](CN(C)S(=O)(=O)c1ccccc1)OCCCC[C@@H](C)O2
CC(C)NC(=O)Nc1ccc2c(c1)C(=O)N([C@H](C)CO)C[C@@H](C)[C@H](CN(C)S(=O)(=O)c1ccccc1)OCCCC[C@@H](C)O2
C[C@@H]1CCCCO[C@@H](CN(C)C)[C@@H](C)CN([C@H](C)CO)C(=O)c2cc(NS(=O)(=O)c3ccc(Cl)cc3)ccc2O1
C[C@@H]1CN([C@@H](C)CO)C(=O)c2cc(N(C)C)ccc2O[C@@H](C)CCCCO[C@H]1CN(C)C(=O)c1ccncc1
CC(C)NC(=O)Nc1ccc2c(c1)C(=O)N([C@@H](C)CO)C[C@@H](C)[C@H](CN(C)C(=O)NC(C)C)OCCCC[C@@H](C)O2
CCCN(C)C[C@H]1OCCCC[C@@H](C)Oc2ccc(NS(=O)(=O)c3ccc(Cl)cc3)cc2C(=O)N([C@@H](C)CO)C[C@H]1C
C[C@@H]1CCCCO[C@H](CN(C)C(=O)Cc2ccccc2)[C@H](C)CN([C@@H](C)CO)C(=O)c2cc(N(C)C)ccc2O1
COc1ccc(NC(=O)N(C)C[C@@H]2OCCCC[C@@H](C)Oc3ccc(NC(=O)Cc4ccccc4)cc3C(=O)N([C@H](C)CO)C[C@@H]2C)cc1
O=C1CC2CS(=O)(=O)CC2N1c1ccc(Cl)cc1Cl (stereo not drawn)
NS(=O)(=O)c1ccc(CCNC2CC(=O)N(Cc3ccccc3)C2=O)cc1 (stereo not drawn)
